The text below walks through data of PubChem BioAssay (NCATS).

Several values for one entry are separate records, joined by “and”; a condition that tells them apart may be missing. Equal entries are not always repeated. Inconclusive results are not listed. Activity calls are given as the source filed them. Unless noted, the call rests on the fitted dose curve; in most records, active means well fitted curve in the direction sought with a large enough effect; inconclusive means small, poorly fitted or top-dose-only effect, or another doubt; inactive means no such curve, though single readings can be large; an effect the other way counts as inactive or inconclusive.

Assay [1] in a line: Cell Viability - Jurkat (AID 426;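 active means dose-dependent loss of cell ATP signal giving a full or clear fitted curve, ranked by lower potency value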;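 further: potency means the concentration at half of the fitted maximal effect; cells exposed to compound for 40 hours at 37 °C before ATP read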). The note with it: qHTS. In a few lines: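 Seed 5000 Jurkat E6-1 cells/well; add compound; incubate 40 hr at 37 °C; add CellTiter-Glo; wait 20 min at room temperature; read luminescence. Fit concentration-response with Hill equation for AC50.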
The nature of assay [2]: Cell Viability - Hek293 (AID 427;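 active means compounds whose dose-response curve shows a full or clear partial loss of cell viability, called from curve shape rather than a numeric limit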;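 further: potency means the concentration at half of the fitted maximal effect; cells exposed to compound for 40 hours at 37 °C before reading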). As to conditions: qHTS. The gist of the method: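 qHTS, human embryonic kidney (adenovirus-transformed) cells; 40 hr cpd, 37 °C; CellTiter-Glo ATP luminescence. Norm: DMSO = 0, 100 uM tamoxifen = 100% inhibition. Hill-fit AC50.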
For orientation: qHTS replaces the single test concentration by a dilution series.

A short description of assay [3]: Cell Viability - N2a (AID 540).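 Further: cells exposed to compound for 40 h at 37 °C; plate controls were DMSO alone for no effect and tamoxifen control for full effect; nearly all actives have a fitted effect of over 45% in size.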 The note with it: N2a mouse neuroblastoma cell viability; at 92.2 µM (top of the series). The gist of the method:
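First, 1500 N2a cells per well incubate 5 hr at 37 °C; next, compounds are added and incubated 40 hr at 37 °C; finally CellTiter-Glo is added and luminescence read after 20 min, with AC50 derived by Hill modeling.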

A short description of assay [4]: Cell Viability - H-4-II-E (AID 543).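 Further: cells exposed to compound for 40 hours; on the % scale 0 is the no-effect control and ±100 the full control effect; nearly all actives have a fitted effect of over 35% in size.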 The note with it: H-4-II-E rat hepatoma viability; series mostly up to 92.2 µM. The gist of the method: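 Here, cytotoxicity is measured in the rat hepatoma line H-4-II-E as loss of intracellular ATP after 40 hr compound treatment, detected by luciferase luminescence.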
Assay [5] can be described thus: Cellular Toxicity (caspase-3) HepG2 (AID 654).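 Further: cells exposed to compound for 16 hours before reading; 0% = DMSO alone and 100% = caspase signal from 100 µM tamoxifen.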 The note with it: HepG2 caspase-3 activation, luminescence, 0% = DMSO only, 100% = tamoxifen; series mostly up to 92.2 µM. The gist of the method: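 qHTS, HepG2, 1500 cells/well, complete medium; cpd 16 h 37 °C; Caspase-Glo 3/7, 20 min RT; lum. Norm: DMSO vs 100 uM tamoxifen; AC50 Hill fit.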
Assay [6] is described as follows: Cellular Toxicity (caspase-3) NIH 3T3 (AID 666).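 Further: caspase signal read after 16 h compound exposure; 0% = DMSO basal and 100% = 100 µM tamoxifen stimulation.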 As to conditions: NIH 3T3 caspase-3 activation, apoptosis/toxicity, 0% DMSO, 100% is 100 µM tamoxifen; series mostly up to 92.2 µM. In a few lines:
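Concentration-response qHTS in NIH 3T3 mouse fibroblasts scores caspase-3/7 activation as rising luminescence after 16 hr compound exposure. Signals are scaled between DMSO-only and 100 uM tamoxifen.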

A short description of assay [7]: MultiTox-Fluor Cytotoxicity Assay - LYMP1-002 - Live Cells (AID 955). Further: on the % scale 0 is the no-effect control and ±100 the full control effect. As to conditions: LYMP1-002 lymphoblastoid live-cell protease fluorescence viability; series mostly up to 46.1 µM. In a few lines: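 Cytotoxicity in the human lymphoblastoid line LYMP1-002 is measured as loss of live-cell protease activity after 16 h treatment in complete culture medium. AC50 is derived from Hill-equation fits of qHTS concentration-response data.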

The nature of assay [8]: MultiTox-Fluor Cytotoxicity Assay - LYMP1-003 - Live Cells (AID 962).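 Further: 0% = DMSO only and full loss = 92 µM tetraoctylammonium bromide; cytotoxic hits lower the live-cell protease signal.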 The note with it: LYMP1-003 lymphoblastoid cells, MultiTox-Fluor live-cell protease fluorescence; series mostly up to 92.2 µM. In a few lines: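 Cells plated at 2500 per well and incubated 5 hr; compounds added and incubated 16 hr at 37 C; MultiTox-Fluor reagent added for 60 min at room temperature; fluorescence of liberated AFC measured at 405/510 nm.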

The nature of assay [9]: Cell Viability - LYMP2-003 (AID 965).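 Further: cells exposed to compounds for 24 h before reading; 0% = DMSO only and full effect = 92 µM tetraoctylammonium bromide; nearly all actives have a fitted effect of over 50% in size.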 The note with it: LYMP2-003 lymphoblastoid cell viability; series mostly up to 92.2 µM. In a few lines: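 CellTiter-Glo luminescence (cellular ATP) after 24 h compound exposure at 37 C in complete medium; 2500 cells/well, 5 h settling beforehand. Concentration-response fitted to standard Hill equation for AC50. Tetraoctylammonium bromide served as positive control.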

Assay [10] in a line: Cell Viability - LYMP2-006 (AID 978).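 Further: cells exposed to compound for 24 hours; on the % scale 0 is the no-effect control and ±100 the full control effect; nearly all actives have a fitted effect of over 60% in size.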 As to conditions: LYMP2-006 lymphoblastoid cell viability, qHTS; series mostly up to 92.2 µM. In a few lines: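 qHTS, 1536-well; 2500 cells/well, 5 hr 37 C; cpd 24 hr 37 C; CellTiter-Glo 30 min RT; luminescence. Tetraoctylammonium bromide pos. ctrl. AC50 via Hill eqn.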
The nature of assay [11]: Cell Viability - LYMP2-008 (AID 980). Further: on the % scale 0 is the no-effect control and ±100 the full control effect; nearly all actives have a fitted effect of over 60% in size. The note with it: LYMP2-008 lymphoblastoid cell viability, qHTS; series mostly up to 92.2 µM. In a few lines: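 Acute cytotoxicity is scored as concentration-dependent loss of cellular ATP in a human lymphoblastoid line after 24 hr treatment at 37 C. ATP is quantified by luciferase luminescence.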
Assay [12] is described as follows: Cell Viability - LYMP2-026 (AID 989). Further: on the % scale 0 is the no-effect control and ±100 the full control effect; nearly all actives have a fitted effect of over 50% in size. As to conditions: LYMP2-026 lymphoblastoid cell viability, qHTS; series mostly up to 92.2 µM. The gist of the method: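 Concentration-dependent loss of intracellular ATP in human lymphoblastoid cells after 24 hr at 37 C, quantified by luciferase luminescence. AC50 derived from standard Hill equation.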
Assay [13] in a line: Cell Viability - LYMP1-002 - Assay at 24 hr (AID 993). Further: on the % scale 0 is the no-effect control and ±100 the full control effect. As to conditions: LYMP1-002 lymphoblastoid cells viability; series mostly up to 92.2 µM. In a few lines: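 qHTS, LYMP1-002 lymphoblastoid, 24 h cpd, 37 C, CellTiter-Glo ATP luminescence; AC50 via Hill eq.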
A short description of assay [14]: Cell Viability - LYMP1-002 - Assay at 40 hr (AID 994).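 Further: 0% = DMSO only and full inhibition = 92 µM tetraoctylammonium bromide; nearly all actives have a fitted effect of over 60% in size.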 The note with it: LYMP1-002 lymphoblastoid cell viability; series mostly up to 92.2 µM. In a few lines: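 Viability in the human lymphoblastoid line was measured as intracellular ATP via CellTiter-Glo after 40 hr compound exposure. Tetraoctylammonium bromide served as positive control.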
A short description of assay [15]: qHTS assay for small molecule agonists of retinoid X receptor alpha signaling (AID 588544). The note with it: HEK293T RXRa-UAS-bla, beta-lactamase reporter, 18 h; 530 nm emission.
Assay [16] in a line: qHTS assay for small molecule disruptors of the mitochondrial membrane potential - 5 hr assay (AID 651755; calls by dose curve; further: on the % scale 0 is the no-effect control and ±100 the full control effect; nearly all actives have a fitted effect of over 40% in size). As to conditions: JC-1-type ratio dye; series mostly up to 92.2 µM. The gist of the method: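 HepG2 cells, attached overnight at 37C, were exposed to compound or DMSO for 5 hr at 37C, 5% CO2. Mito-MPS dye was then added for 30 min, and fluorescence read at 490/535 nm (monomers) and 540/590 nm (aggregates).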

The target in assay [17] is Tumor necrosis factor (Homo sapiens) (UniProt P01375). Kind of assay: qHTS assay to identify small molecules that stimulate Tumor Necrosis Factor-alpha (TNF-alpha) secretion (AID 651757; active means well fitted curve in the direction sought with a large enough effect in the signal ratio; the % refers to the signal ratio; further: 0% is about no effect). The note with it: Human cells, HTRF 665/615 ratio; series mostly up to 92.2 µM. The gist of the method:
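Secreted TNF-alpha from compound-treated THP-1 cells (17 hrs, 37 C) was quantified with a homogeneous time-resolved fluorescence antibody assay.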

In assay [18] the target is Peroxisome proliferator-activated receptor alpha (Homo sapiens) (UniProt Q07869). Description: qHTS assay for small molecule agonists of the peroxisome proliferator-activated receptor alpha (PPARalpha) signaling pathway (AID 651778). Further: % of control where 0% means no effect. The note with it: PathHunter PPARalpha complementation, chemiluminescence, 6 h; stronger effect = higher value. In a few lines:
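Cells plated at 2,000/well and held overnight at 37 C, 5% CO2, then compound added by pin tool for 6 hr; after PathHunter detection reagent and 60 min at room temperature, chemiluminescence from enzyme complementation was read.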

A short description of assay [19]: qHTS assay for small molecule agonists of the antioxidant response element (ARE) signaling pathway measured by Nrf2-dependant transcriptional activity (AID 720636; active means well fitted curve in the direction sought with a large enough effect in the repeat runs; an effect the other way counts as inactive or inconclusive;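 further: HepG2 cells with an ARE-driven luciferase reporter; % of control where 0% means no effect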). As to conditions: ARE-luc HepG2, Nrf2 luciferase reporter, 16 h; series mostly up to 92.4 µM. The gist of the method:
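ONE-Glo luminescence, read 30 min after reagent addition at room temperature, reflected ARE reporter activity in HepG2 cells that had been incubated with compound for 16 hr at 37 C in 1% dialyzed FBS.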

Assay [20] can be described thus: Cell Viability - LYMP1-003 - Assay at 40 hr (AID 964). Further: on the % scale 0 is the no-effect control and ±100 the full control effect; nearly all actives have a fitted effect of over 60% in size. The note with it: LYMP1-003 lymphoblastoid viability; series mostly up to 92.2 µM. The gist of the method:
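This qHTS cytotoxicity screen treats human lymphoblastoid cells (LYMP1-003) with compounds for 40 hr and quantifies cellular ATP via luciferase luminescence.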

Chain of Tumor necrosis factor (Homo sapiens) (P01375 whole entry, looked up): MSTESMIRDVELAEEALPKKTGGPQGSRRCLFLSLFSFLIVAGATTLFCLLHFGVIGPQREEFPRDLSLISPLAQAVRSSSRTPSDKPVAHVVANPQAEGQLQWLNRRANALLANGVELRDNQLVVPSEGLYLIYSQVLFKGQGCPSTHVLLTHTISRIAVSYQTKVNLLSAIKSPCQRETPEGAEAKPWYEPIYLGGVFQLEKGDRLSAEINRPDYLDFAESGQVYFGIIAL
Chain of Peroxisome proliferator-activated receptor alpha (Homo sapiens) (Q07869 whole entry, looked up): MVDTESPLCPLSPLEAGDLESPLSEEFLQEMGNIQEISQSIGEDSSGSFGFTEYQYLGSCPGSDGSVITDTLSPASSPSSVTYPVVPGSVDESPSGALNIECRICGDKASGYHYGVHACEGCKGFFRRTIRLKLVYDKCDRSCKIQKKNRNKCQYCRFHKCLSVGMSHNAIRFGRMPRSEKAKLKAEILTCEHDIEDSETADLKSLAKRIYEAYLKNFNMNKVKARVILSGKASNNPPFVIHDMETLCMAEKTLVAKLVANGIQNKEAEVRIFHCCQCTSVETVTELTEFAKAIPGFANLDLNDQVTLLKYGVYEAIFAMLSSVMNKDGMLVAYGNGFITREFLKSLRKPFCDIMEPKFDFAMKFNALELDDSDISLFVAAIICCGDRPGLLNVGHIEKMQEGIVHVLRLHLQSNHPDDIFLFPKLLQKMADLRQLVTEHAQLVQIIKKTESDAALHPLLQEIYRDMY

Take `Cc1ccc(O)c(C)c1`: the Potency in assay [1] and in [2] was > 92 µM (inactive) throughout. Moreover, in assay [3], the activity change, negative = cytotoxicity is 1.99% (inactive). For the same molecule, the Potency entry in [4], in [8], in [9], in assay [10], in assay [11] and in assay [12] was “inactive” throughout. Also, the Potency entry in [13], in assay [14] and in assay [16] was “inactive” throughout. The molecule was classed as inactive in assay [5], in assay [6], in assay [7], in assay [17] and in assay [19]. Also, the max response is -1.3% and -5.42% in assay [15]; -1.5% (inactive) and -1.55% (inactive) and 1.86% (inactive) in [18].

For `CCOc1ccc(N)cc1`, the Potency in assay [1] and in [2] was > 92 µM (inactive) throughout. Further, in assay [3], the activity change, negative = cytotoxicity was -4.95% (inactive). In addition, the Potency result in [4], in [8], in [20], in assay [9], in assay [10] and in assay [11] was “inactive” in each case. Further, the Potency entry in [12], in assay [13], in assay [14] and in assay [16] was “inactive” in each case. For the same molecule, the result in assay [5], in assay [6], in assay [7], in assay [17] and in assay [19] was inactive. Also, the max response in assay [15] is -1.09%; in assay [18], 3.04% (inactive).

As to `c1ccc(OP(Oc2ccccc2)Oc2ccccc2)cc1`, the Potency in assay [1] and in assay [2] was > 92 µM (inactive) throughout. Also, the activity change, negative = cytotoxicity in [3] is 6.82% (inactive). Further, the Potency entry in assay [4], in [8], in assay [20], in assay [9], in assay [10] and in [11] was “inactive” throughout. Further, the Potency entry in assay [12], in assay [13], in assay [14] and in [16] was “inactive” throughout. Moreover, the outcome in assay [5], in assay [6], in assay [7], in [17] and in [19] was inactive. Further, the max response in [15] was 3.52% and -16.1%; in [18] it was -2.33% (inactive) and -1.84% (inactive).

As for `S=C=Nc1cccc2ccccc12`, the Potency in assay [1] and in assay [2] was > 92 µM (inactive) in each case. Moreover, the activity change, negative = cytotoxicity in assay [3] is 6.83% (inactive). For the same molecule, the Potency entry in assay [4], in assay [8], in assay [20], in assay [9], in assay [10] and in assay [11] was “inactive” in each case. In addition, the Potency result in assay [12], in [13], in [14] and in assay [16] was “inactive” in each case. For the same molecule, the result in assay [5], in assay [6], in [7], in assay [17] and in assay [19] was inactive. Besides, the max response in [15] was 6.51%; in assay [18] it was 5.47% (inactive).

Consider `Cc1cccc(C#N)c1`, for which the Potency in [1] and in [2] was > 92 µM (inactive) in each case. Besides, the activity change, negative = cytotoxicity in assay [3] is -2.18% (inactive). The Potency result in [4], in [8], in [20], in assay [9], in assay [10] and in assay [11] was “inactive” each time. Besides, the Potency entry in [12], in assay [13], in [14] and in assay [16] was “inactive” in each case. The molecule was called inactive in [5], in [6], in assay [7], in [17] and in assay [19]. Besides, the max response in [15] was -7.67%; in assay [18], -0.3% (inactive).

Consider `Cc1cccc([N+](=O)[O-])c1`, for which the Potency in assay [1] and in assay [2] was > 92 µM (inactive) throughout. Moreover, in assay [3], the activity change, negative = cytotoxicity is -15.4% (inactive). Besides, the Potency result in assay [4], in [8], in [20], in assay [9], in assay [10] and in assay [11] was “inactive” each time. For the same molecule, the Potency result in assay [12], in [13], in assay [14] and in [16] was “inactive” throughout. Besides, the molecule was classed as inactive in assay [5], in assay [6], in assay [7], in assay [17] and in assay [19]. Further, the max response in assay [15] is 2.54% and -15.5%; in assay [18], -3.99% (inactive) and -0.65% (inactive).
